# Screens: PubChem BioAssay, Sanford-Burnham Center for Chemical Genomics
# Sampled rows, rich in hits. Any-hit rate of the full collection: about 3%.
# PPC-1+TRAIL kill – kills PPC-1 cancer cells in the presence of TRAIL. PPC-1 cells + TRAIL, ATPLite viability luminescence. cell killing (% activity), % at 4 µM or 5 µM. 220,000 compounds, 0.41% hits;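 active means cell killing above 50% in the first pass at 4 µM, then a duplicate retest at 5 µM averaging 50% or more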;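 further: plate controls were cells with TRAIL plus DMSO for no effect and medium-only wells lacking cells for full effect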
# TRAIL sens C8 – caspase-8 TRAIL sensitization. NB7+C8 cells + TRAIL, ATPlite viability luminescence. inhibition (viability loss, TRAIL sensitization), % at 10 µM. 360,000 compounds, 1% hits;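 active means compounds causing at least 50% loss of cell viability in the single-dose screen, relative to plate controls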
# SENP8 block-1 – inhibitors of human SENP8 protease. AID 2540. purified SENP8, Z-RLRGG-aminoluciferin cleavage, luminescence. 330,000 compounds, 1.2% hits. Q96LD8. inhibition, % at 10 µM; in the data active means inhibition above about 50%
# Target sequence (Q96LD8 whole entry, looked up): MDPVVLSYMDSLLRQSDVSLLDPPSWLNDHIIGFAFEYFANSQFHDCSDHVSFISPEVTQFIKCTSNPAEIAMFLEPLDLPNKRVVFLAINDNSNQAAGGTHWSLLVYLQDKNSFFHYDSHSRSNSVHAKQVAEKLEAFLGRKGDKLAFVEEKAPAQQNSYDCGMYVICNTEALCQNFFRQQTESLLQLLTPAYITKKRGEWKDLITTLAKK
# SENP7 block – SENP7 protease inhibition; Q9BQF6; recombinant SENP7, Z-RLRGG-aminoluciferin luminescence, 40 min; inhibition, % at 5 µM; 330,000 compounds, 1.5% hits;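 active means inhibition above about 50% at the single test dose, limit read from the data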;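 further: plate controls were DMSO with enzyme for no effect and no enzyme buffer wells for full effect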
# Target sequence (Q9BQF6 706-1050 limits assumed): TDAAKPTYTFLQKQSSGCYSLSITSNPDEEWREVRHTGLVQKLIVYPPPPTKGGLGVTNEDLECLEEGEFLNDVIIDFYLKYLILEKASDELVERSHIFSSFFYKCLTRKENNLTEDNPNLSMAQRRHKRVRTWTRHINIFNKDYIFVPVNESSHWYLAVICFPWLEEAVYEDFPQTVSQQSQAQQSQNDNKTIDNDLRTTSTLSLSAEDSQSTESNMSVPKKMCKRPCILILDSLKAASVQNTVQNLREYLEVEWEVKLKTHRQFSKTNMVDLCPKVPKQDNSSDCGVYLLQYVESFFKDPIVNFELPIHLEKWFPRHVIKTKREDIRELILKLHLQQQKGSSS
# SENP8 block-2 – inhibitors of human SENP8 protease; Q96LD8; recombinant SENP8, Nedd8 substrate fluorescence; inhibition, % at 20 µM; 360,000 compounds, 0.64% hits; AID 602440; in the data active means inhibition mostly above about 40%, no sharp cut-off; inactive means mostly below about 27%
# SENP6 inh – blocks the human protease SENP6 | Recombinant SENP6 catalytic domain, aminoluciferin luminescence | inhibition, % at 10 µM | 330,000 compounds, 1.8% hits;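 active means inhibition above about 50% at the single tested dose, limit read from the data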;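 further: plate controls were DMSO wells with enzyme for no effect and DMSO wells lacking enzyme for full effect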
# Starred values were filed as active, the others as inactive; . = not tested or not shown.
SMILES,PPC-1+TRAIL kill,TRAIL sens C8,SENP8 block-1,SENP7 block,SENP8 block-2,SENP6 inh
COc1cc(/C=N/N=C2/C(=O)Nc3ccccc32)ccc1O,22,74*,-12,-1,35,2
Cc1nc(-c2ccccc2)sc1-c1ccn[nH]1,27,34,47,56*,-391,61*
O=C(c1cc(-c2ccccc2O)on1)N1CCCCCC1,.,10,10,-8,7,5
Oc1cccc(/C=N/NC(=S)Nc2cccnc2)c1O,27,56*,.,.,-132,.
O=C(c1ccc(-c2ccccc2Cl)o1)N1CCC1,.,12,-5,-3,18,5
Cc1cccc2c(-c3ccccc3)cc(=O)[nH]c12,10,5,-7,-4,-67,-10
O=C1C(Br)=C(c2ccccc2)C(c2ccccc2)=C1c1ccccc1,.,82*,.,.,11,.
Cc1nc2ccccc2c(=O)n1/N=C/c1ccc(O)c(O)c1O,.,3,5,9,69*,19
Cn1c(=O)[nH]c2nc[nH]c2c1=O,.,-10,-4,4,13,9
CCOC(=O)/C(N=Nc1ccc(F)cc1)=C(/O)c1ccc([N+](=O)[O-])cc1,-21,-6,5,9,43*,-1
CC1=C(C(=O)OC2CCCC(C)C2)C(c2ccccc2)NC(=O)N1 (configuration not stated),.,-10,-2,4,6,-4
Cc1ccc(C2=NS(=O)(=O)N(C)C(C(=O)NCc3cccs3)=C2)cc1,.,56*,1,-7,-42,7
COc1ccc(N2CCN(C(C)C(=O)Nc3nnc(C)s3)CC2)cc1 (configuration not stated),14,0,-1,-2,8,-12
COC(=O)c1cccc(N2CCCC2=O)c1,0,-3,-5,0,4,-14
O=C1c2ccccc2C(=O)c2[nH]c(=O)[nH]c21,.,75*,35,36,55*,65*
COc1cc(C(=O)O/N=C(\N)c2ccccn2)cc(OC)c1OC,-1,-15,7,2,4,-3
O=[N+]([O-])c1ccc(-c2cnc3ccccc3n2)cc1,.,-2,33,31,4,19
Cc1ccc(S(=O)(=O)N2CCCCC2C(=O)Nc2ccc(N(C)C)cc2)cc1 (configuration not stated),.,-8,2,-3,7,2
COc1cc(NC(=O)CCC(=O)N2CCN(S(=O)(=O)c3ccc(C)cc3)CC2)cc(OC)c1,.,8,.,.,13,.
O=C1C(O)=C(O)C(=O)c2ccccc21,.,3,58*,55*,61*,80*
CC(=O)c1ccc(NC(=O)/C(=C\c2ccccc2)NC(=O)/C=C/c2ccccc2)cc1,18,7,6,2,16,-4
CCN(CC)CCNC(Cc1ccccc1)c1cccc(OC)c1 (configuration not stated),.,-10,.,.,6,.
CN1C(=O)/C(=C/c2ccc(O)c([N+](=O)[O-])c2)N(C)C1=S,3,-11,87*,83*,26,91*
Cn1ncc(Cl)c1C(=O)Nc1nc2ccc(Cl)cc2s1,21,27,-5,98*,-56,98*
Cc1cccc(NC(=S)N=Nc2c(O)[nH]c3ccccc23)c1,22,20,3,6,42*,-3
SMILES,PPC-1+TRAIL kill,TRAIL sens C8,SENP8 block-1,SENP7 block,SENP8 block-2,SENP6 inh
O=C(CCC1CCCN(C(=O)c2ccc3[nH]ccc3c2)C1)N1CCN(c2ccccn2)CC1 (configuration not stated),18,9,5,7,-3,2
CC1(C)Cc2c(sc(NC(=O)C(=O)N3CCCC3)c2C(N)=O)CO1,.,-3,5,-14,-15,-8
O=C(NNC(=O)c1cc(OCC(F)(F)F)ccc1OCC(F)(F)F)c1ccc(Cl)c(Cl)c1,5,66*,-3,13,19,-20
CCN(CC)c1ccc(/C=C/C(=O)C2C(=O)C=C(C)OC2=O)cc1 (configuration not stated),.,26,-6,-2,-33,13
O=C1Nc2ccccc2/C1=N\N=C\c1ccc(O)c(O)c1,30,57*,-14,-13,57*,-11
CCC(C)C(=O)N1c2ccccc2C(=C2SC(C(=O)OC)=C(C(=O)OC)S2)C(=S)C1(C)C (configuration not stated),-7,-2,-5,4,56*,-12
Nc1c(-c2cccc(Cl)c2)cnn1-c1ccccc1,.,10,21,38,13,20
O=C(Nc1ccc(-n2cnnn2)cc1)c1cc(S(=O)(=O)N2CCCC2)ccc1Cl,.,9,1,-1,16,-3
O=C(NC(=S)N1CCN(c2ccc([N+](=O)[O-])cc2)CC1)c1ccccc1F,53*,-2,4,0,27,3
FC(F)(F)c1nc2nc(Cl)c(Cl)nc2[nH]1,.,-9,.,.,-240,.
O=C(NCc1cccc(OC(F)(F)F)c1)C1CCC(=O)N(Cc2cccc(F)c2)C1 (configuration not stated),.,8,3,1,10,-14
O=c1cc(-c2c(F)c(F)c(F)c(F)c2F)oc2ccccc12,-2,77*,-8,2,-8,-13
COc1ccc(S(=O)(=O)N2CCN(c3ccc4nnc(-c5ccccc5)n4n3)CC2)cc1,-21,54*,2,-1,-67,8
COc1ccc([N+](=O)[O-])cc1N(CC(=O)NCCC1=CCCCC1)S(C)(=O)=O,4,-6,-12,-3,14,-13
COc1ccc(OC)c(CN2C(=O)c3ccccc3C2c2nnnn2C2CCCC2)c1 (configuration not stated),.,10,.,.,7,.
COc1ccc(N=Nc2ccc(N)nc2N)cc1,14,0,73*,78*,4,78*
CC(=O)NC1=C(NC2CCS(=O)(=O)C2)C(=O)c2ccccc2C1=O (configuration not stated),-8,16,6,14,46*,18
CCN(CC)c1ccc(/C=N/NC(=O)c2ccco2)cc1,30,52*,.,.,-409,.
Cc1cc(C(=O)Cn2c(CO)nc3ccccc32)c(C)n1C,19,11,-4,-9,12,-14
C=C1CC(COc2ccc3c(C)c(Cl)c(=O)oc3c2)(c2ccccc2)OC1=O (configuration not stated),.,90*,.,.,-495,.
CCCCCCCCOC(=O)c1cc([N+](=O)[O-])c(Sc2ncnc3nc[nH]c23)c([N+](=O)[O-])c1,.,67*,.,.,11,.
CC(=O)Nc1cc(-c2cccc(C(=O)NCCN(C)C)c2)cn2c(-c3cccc(C(F)(F)F)c3)cnc12,.,65*,.,.,-282,.
Cc1ccc(O)c(N=CC2=C(O)c3ccccc3C2=O)c1,17,23,22,29,84*,46
CC(C)c1ccc(/C=C2\SC(=S)N(CCC(=O)N3CCCCC3CCO)C2=O)cc1 (configuration not stated),.,60*,38,6,31,12
O=[N+]([O-])c1ccccc1-c1ccc(C(=S)N2CCCCC2)o1,1,12,38,11,4,52*
COC(=O)[C@@H](Cc1c[nH]c2ccccc12)NC(=O)CNC(=O)c1ccccc1OC,.,1,6,-7,5,-17
